Data on seven compounds can be found in PubChem BioAssay (NCI).

This is part of a sample that, as a whole, favours compounds with a hit. Of some 83,000 tested, about 20% had one in any assay.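 How to read the values: 0–100, growth inhibition (40 = 60% inhibited); 0, no net growth; -100 to 0, cell death (-40 = 40% of starting cells died; -100 = all dead).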 Values without a mark were called inactive. The source made the active and inactive calls. Rule for the calls: active = growth percent below 10; inactive = the rest.

Among the test systems are HCT-15 colon; HT29 colon; SNB-75 CNS; SNB-19 CNS; U251 CNS; PC-3 prostate; SK-MEL-5 melanoma; UACC-62 melanoma; LOX IMVI melanoma; SK-MEL-28 melanoma; SK-MEL-2 melanoma; EKVX NSCLC; SN12C renal; UO-31 renal; TK-10 renal; ACHN renal; CAKI-1 renal; A498 renal; MOLT-4 leukemia; CCRF-CEM leukemia.
Holding throughout (experiment): NCI-60 one-dose screen, 48 h (100 = growth as untreated, 0 = no growth, -100 = all killed)
What all share (conditions): 10 µM unless noted

With `O=C1c2c(c3c4ccccc4[nH]c3c3ccc4ccccc4c23)C(=O)N1CCN1CCNCC1`, the growth with HCT-15 colon is -45.2% (active); with HT29 colon it was -14.6% (active); in the assay with SNB-75 CNS, 85%; in the assay on SNB-19 CNS it was 74.3%; in the assay with U251 CNS, -11.2% (active); in the assay with PC-3 prostate, 56.6%. For the same compound, the growth was 73.5% with SK-MEL-5 melanoma; 82% in the assay on UACC-62 melanoma; -87.2% (active) in the assay on LOX IMVI melanoma; 100% with SK-MEL-28 melanoma; 104% with SK-MEL-2 melanoma; 84.7% in the assay with EKVX NSCLC. The growth was 65.2% with SN12C renal; 56.7% with UO-31 renal; 108% in the assay with TK-10 renal; -49.4% (active) in the assay with ACHN renal; 63.3% in the assay on CAKI-1 renal; 61.2% in the assay with A498 renal. In addition, in the assay on MOLT-4 leukemia, the growth is -20.3% (active).

On to `C=CCn1c(C)nc2ccc(Nc3nc(Nc4ccc5nc(C)n(CC=C)c5c4)c4ccccc4n3)cc21`, for which the growth is -51.7% (active) in the assay with HCT-15 colon; -96.7% (active) in the assay with HT29 colon; -95.2% (active) in the assay on SNB-75 CNS; 30.6% in the assay with SNB-19 CNS; -94.2% (active) with U251 CNS; -47.8% (active) in the assay on PC-3 prostate. For the same compound, the growth is -94.2% (active) in the assay on SK-MEL-5 melanoma; -87% (active) with UACC-62 melanoma; -88.6% (active) in the assay on LOX IMVI melanoma; -96% (active) in the assay with SK-MEL-28 melanoma; -83.8% (active) in the assay on SK-MEL-2 melanoma; 2.58% (active) in the assay on EKVX NSCLC. In addition, the growth in the assay on SN12C renal is -74.9% (active); in the assay with UO-31 renal it was -91.4% (active); in the assay with TK-10 renal it was -88.5% (active); in the assay on ACHN renal it was -80% (active); in the assay on CAKI-1 renal, -24.1% (active); with CCRF-CEM leukemia it was -20.8% (active). The growth in the assay on MOLT-4 leukemia was -45.5% (active).

Consider `COc1ccc(C(O)c2cc3c(N)c(C(=O)Nc4cccc(Br)c4)sc3nc2C)cc1` (stereo not drawn), for which the growth in the assay with HCT-15 colon is 7.7% (active); in the assay with HT29 colon, 8.32% (active); with SNB-75 CNS, 24.4%; in the assay with SNB-19 CNS, 24.6%; in the assay with U251 CNS, 15.7%; with PC-3 prostate, 15.6%. Also, the growth in the assay with SK-MEL-5 melanoma was -72.9% (active); in the assay on UACC-62 melanoma it was 13.5%; in the assay on LOX IMVI melanoma, 15.5%; with SK-MEL-28 melanoma, 50.7%; in the assay on SK-MEL-2 melanoma, 33.9%; in the assay on EKVX NSCLC, 46.2%. For the same compound, the growth is 12.1% with SN12C renal; 22.9% in the assay with UO-31 renal; 62.9% in the assay on TK-10 renal; 19.8% with ACHN renal; 13.5% in the assay on CAKI-1 renal; -9.2% (active) in the assay with A498 renal. For the same compound, the growth in the assay on MOLT-4 leukemia is 15.8%.

In the case of `CN(C)CCNC(=O)c1cc2c3cc(Cl)ccc3[nH]c2c2ncccc12`, the growth in the assay on HCT-15 colon was 14.2%; in the assay on HT29 colon, 0.808% (active); in the assay with SNB-75 CNS it was 44.7%; in the assay on SNB-19 CNS, 40%; in the assay with U251 CNS, 11.5%; in the assay with PC-3 prostate it was 22.4%. For the same compound, the growth in the assay with SK-MEL-5 melanoma was -38.8% (active); with UACC-62 melanoma it was -86.5% (active); in the assay with LOX IMVI melanoma, -77.5% (active); in the assay on SK-MEL-28 melanoma, -59.3% (active); in the assay with SK-MEL-2 melanoma, 47.9%; with EKVX NSCLC it was 22.1%. Further, the growth in the assay with SN12C renal was 10.2%; in the assay on UO-31 renal, 6.68% (active); in the assay with TK-10 renal, 42.8%; in the assay with ACHN renal, 10.2%; in the assay with CAKI-1 renal, 23.8%; in the assay with CCRF-CEM leukemia, -13.2% (active). The growth in the assay with MOLT-4 leukemia is -12.4% (active).

As to `C=CCSc1nnc(NC(=O)CCl)s1`, the growth in the assay with HCT-15 colon was 89.7%; in the assay on HT29 colon, 110%; with SNB-75 CNS, 103%; in the assay with SNB-19 CNS, 89.8%; in the assay on U251 CNS, 92%; in the assay on PC-3 prostate, 103%. The growth is 88% with SK-MEL-5 melanoma; 88.8% in the assay on UACC-62 melanoma; 7.79% (active) in the assay on LOX IMVI melanoma; 99% in the assay on SK-MEL-28 melanoma; 103% in the assay with SK-MEL-2 melanoma; 100% in the assay on EKVX NSCLC. Moreover, the growth in the assay on SN12C renal is 95.2%; in the assay on UO-31 renal, 95.5%; in the assay with TK-10 renal, 108%; with ACHN renal, 94.5%; in the assay with CAKI-1 renal it was 93.3%; with A498 renal it was 90.3%. Further, in the assay with MOLT-4 leukemia, the growth was 90.7%.

Consider `COC(=O)c1c2c(c(C)[n+]([O-])c1C)C(=O)C(NCc1cccc(OC)c1)=CC2=O`, for which the growth in the assay with HCT-15 colon was 11.9%; with HT29 colon, 11.4%; with SNB-75 CNS it was 132%; in the assay with SNB-19 CNS, 19.2%; in the assay on U251 CNS, -1.83% (active); in the assay with PC-3 prostate it was 6.62% (active). For the same compound, the growth in the assay with SK-MEL-5 melanoma was -54.8% (active); in the assay on UACC-62 melanoma, -13.3% (active); with LOX IMVI melanoma, 22%; in the assay on SK-MEL-28 melanoma it was 86.6%; in the assay on SK-MEL-2 melanoma, 64.3%; in the assay with EKVX NSCLC, 57.2%. The growth was 2.9% (active) in the assay with SN12C renal; 76.8% in the assay on UO-31 renal; 104% with TK-10 renal; 47.8% with ACHN renal; 55.7% with CAKI-1 renal; 108% in the assay with A498 renal. Besides, in the assay with MOLT-4 leukemia, the growth is 3.8% (active).

For `O=S(=O)(Nc1cc(Cl)ccc1Cl)c1ccc(-c2cnc(C3CC3)o2)cc1`, the growth with HCT-15 colon was 26.2%; with HT29 colon it was 5.45% (active); in the assay on SNB-75 CNS, -8.98% (active); with SNB-19 CNS, 31.7%; in the assay with U251 CNS, 30.2%; in the assay with PC-3 prostate, 38.3%. Further, the growth in the assay on SK-MEL-5 melanoma was 31.1%; in the assay with UACC-62 melanoma, 33.2%; in the assay with LOX IMVI melanoma, 35.8%; in the assay on SK-MEL-28 melanoma it was 63.2%; with SK-MEL-2 melanoma, 39%; in the assay with EKVX NSCLC, 58.7%. For the same compound, the growth was 60.3% with SN12C renal; 49.6% with UO-31 renal; 60% in the assay on TK-10 renal; 34.2% in the assay on ACHN renal; 33.5% in the assay with CAKI-1 renal; -7.01% (active) with A498 renal. Besides, in the assay on MOLT-4 leukemia, the growth was 44.1%.
